± gives the standard deviation of the averaged measurements.
Tested on: AmpC beta-lactamase (E. coli)
Assay: AmpC inhibition relative to DMSO; higher = more inhibition
Experimental: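 Aggregation counter-screen: inhibition of E. coli AmpC beta-lactamase (5 nM, nitrocefin substrate, 50 mM sodium phosphate pH 7.0, RT, 5 min) by KAT inhibitors at 4, 11, 33 and 100 uM, with or without 0.01% Triton X-100. Percent inhibition is relative to DMSO controls. Four technical replicates.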

[1] = 4 µM, detergent: 0.01% Triton X-100
[2] = 11 µM, detergent: 0.01% Triton X-100
[3] = 33 µM, detergent: 0.01% Triton X-100
[4] = 100 µM, detergent: 0.01% Triton X-100
[5] = 100 µM, detergent: no detergent

| SMILES | AmpC inhibition [1] | AmpC inhibition (4 µM, detergent: no detergent) | AmpC inhibition [2] | AmpC inhibition (11 µM, detergent: no detergent) | AmpC inhibition [3] | AmpC inhibition (33 µM, detergent: no detergent) | AmpC inhibition [4] | AmpC inhibition [5] |
| --- | --- | --- | --- | --- | --- | --- | --- | --- |
| O=C(NNS(=O)(=O)c1ccccc1)c1cc(-c2ccnnc2)ccc1F | 9.2 ± 1.8% | 2.19 ± 10% | 3.76 ± 1.8% | 16.9 ± 8% | 3.27 ± 1.3% | 5.35 ± 1.6% | 12.2 ± 5.5% | 11.9 ± 7.5% |
| CNC(=O)Nc1ccc2c(c1)[C@@]1(CC2)OC(=O)N(CC(=O)N(Cc2ccc(F)cc2)[C@@H](C)C(F)(F)F)C1=O | 9.1 ± 0.37% | 2.44 ± 8.2% | 6.71 ± 1% | 7.48 ± 3.8% | -0.0601 ± 2.8% | -5.13 ± 2% | -4.9 ± 5.7% | -1.81 ± 4.7% |
| c1cc(SSc2ccns2)sn1 | 7.81 ± 8.7% | -0.684 ± 6.7% | 6.83 ± 7.1% | 5.01 ± 6.3% | 7.13 ± 7.9% | 3.34 ± 12% | 9.28 ± 4% | 11 ± 4.2% |
| CC(C)([C@](C1=O)(C2=O)C/C=C(C)\C)[C@@H](C[C@]31C[C@@H](C(C)(OC3=C2C(C4=CC(O)=C(C=C4)O)=O)C)C/C=C(C)\C)C/C=C(C)\C | 8.42 ± 5.3% | 13.3 ± 3.5% | 4.79 ± 3.2% | 90 ± 9.4% | 4.67 ± 6.9% | 93.15 ± 0.89% | 2.77 ± 1.7% | 92.3 ± 0.78% |
| Cc1cc(-c2ccccc2)cc(C(=O)NNS(=O)(=O)c2ccccc2)c1F | 10.3 ± 2.6% | 7.83 ± 8% | 6.24 ± 2.3% | 9.5 ± 7% | 1.15 ± 3% | 15 ± 4.6% | 8.19 ± 9.7% | 53.4 ± 7.8% |

Source: the supplement of paper PMC10011410
